Sa RN4220 lethal = growth inhibition of S. aureus RN4220, primary screen, OD600; 16 h; inhibition, % (concentration not given with the values); 0.33% of 330,000 active; AID 1259311, 2017; in the data active = inhibition above about 85%;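 note: plate controls were untreated cells for no effect and reference antibiotic for full effect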
BJeLR lethal = MLPCN primary cell-based screen for lethality selective to Ras in HRASV12 cells; BJeLR (HRASV12) viability, CellTiter-Glo ATP luminescence, 48 h; inhibition, % (concentration not given with the values); 0.17% of 300,000 active; in the data active = inhibition above about 50%
ugtP null kill = growth inhibition of ugtP-null S. aureus, primary screen, RN4220 ugtP deletion, OD600; 16 h; AID 1259309, 2017; growth inhibition, % (test concentration not listed); 0.54% of 330,000 active; in the data active = growth inhibition above about 68%;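 note: plate controls were untreated wells for no effect and antibiotic for full effect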
PrPC surface inh = inhibitors of human cell surface prion protein PrPC, primary screen, cell-based, TR-FRET; TR-FRET read-out; 0.43% of 370,000 active; Major prion protein (Homo sapiens), P04156; AID 720596, 2013; inhibition, % at 13.8 µM; in the data active = inhibition above about 24%; note: 0% = median of the test wells and 100% = reference compound wells
The depositor's hits bear a star; · = no result shown. Most compounds without a hit are left out; they make up all but 0.95% or so of the library.

SMILES | Sa RN4220 lethal | BJeLR lethal | ugtP null kill | PrPC surface inh
CCOC(=O)N1CCN(S(=O)(=O)c2ccc(C(=O)NNc3nc4c(C)cccc4s3)cc2)CC1 | 1 | 0 | 4 | -4
C=CCCC(Cc1ccc(F)cc1)C(=O)OCC(NC(=O)C(CC=C)CC(=O)N(CCO)Cc1ccccc1)C(C)(C)C (configuration not stated) | -5 | · | -2 | ·
CC(C)C(=O)Nc1ccc(N2CCN(C(=O)c3cccs3)CC2)cc1 | 1 | -4 | 5 | -5
CC(=NNC(=O)c1cccc(S(=O)(=O)Nc2ccccc2Cl)c1)c1ccco1 | 9 | · | 8 | ·
C#CC[N+](C)(C)CCCCCCCCCCCC | 99* | 12 | 99* | 15
CC(=NNC(=O)c1ccoc1C)c1ccc(NC(=O)c2ccncc2)cc1 | 2 | · | 3 | ·
COC(=O)c1cccc(Cn2ccc3ccc(-c4ccc5ccn(C(=O)C6CC6)c5c4)cc32)c1 | · | · | · | -3
CSc1nc2c(c(-c3ccccc3)c1C#N)CCC2 | -4 | -6 | 83* | 9
Cc1cccc(N=Cc2[nH]c3ccc(Br)c(Cl)c3c2O)c1 | 35 | · | 100* | -20
CNC[C@@H](CC1CCCCC1)NC[C@H](CC(C)C)NCCc1cccc(C(F)(F)F)c1 | · | 54* | · | -11
N=C1SCC(=O)N1c1ncc(Cc2ccccc2Cl)s1 | 93* | 6 | 89 | 8
Cc1ccc(C2=NN(C(=O)CCl)C(c3ccco3)C2)o1 (configuration not stated) | 0 | 87* | -3 | -8
c1ccc(-c2nnsc2-c2ncc[nH]2)cc1 | 2 | 5 | 14 | -4
CC(=O)OCC1=C(C(=O)O)N2C(=O)C(NC(=O)COc3ccc(F)cc3)C2SC1 (configuration not stated) | 100* | · | 101* | -3
NC(=O)c1ccc(O)c2ncccc12 | · | · | · | -11
Cc1ccc(CNC2CCC23CCC(c2ccccc2)CC3)o1 (configuration not stated) | · | · | · | 2
CC1(C)COCN1S(=O)(=O)c1ccc(C(=O)Nc2nnc(-c3ccc(Cl)s3)o2)cc1 | 100* | 17 | 98* | ·
CC(=O)Nc1sc(NN=Cc2ccccc2)nc1-c1cccs1 | 1 | · | -1 | ·
NC(=S)NN=C1CC(c2ccc3c(c2)OCCO3)Oc2ccc(F)cc21 (configuration not stated) | 6 | · | -8 | ·
CCOC(=O)c1[nH]c(C)c(C(=O)N2CCc3ccccc32)c1C | 6 | 52* | -1 | 2
FC(F)(F)c1ccc2c(c1)N(CCCN1CCN(CCCl)CC1)c1ccccc1S2 | 100* | 1 | 101* | -24
CN(C)[C@@H]1CCC[C@H]1OC(=O)C(c1ccccc1)c1ccccc1 | -1 | -12 | 7 | -10
Cc1occc1C(=O)N/N=C/c1ccc(OCc2ccccc2)cc1 | · | -2 | · | 12
Brc1cc2c(cc1C1OCCO1)OCO2 | 4 | · | -2 | -7
N=C1SCC(=O)N1c1ncc(Cc2cccc(Cl)c2)s1 | 97* | -2 | 98* | 2
SMILES | Sa RN4220 lethal | BJeLR lethal | ugtP null kill | PrPC surface inh
Fc1ccc(CSc2ncnc3sc4c(c23)CCCC4)cc1 | 8 | 13 | 83* | -2
Cc1ccc(Cl)cc1-n1c(SCC(=O)NCCC2=CCCCC2)nc2n[nH]c(C)c2c1=N | 7 | 3 | -10 | -5
Cn1c(N)c(C(=O)CSc2nnc(N)s2)c(=O)n(C)c1=O | 0 | · | -1 | 1
O=C1C=C(NC(=O)Nc2ccc(Cl)c(Cl)c2)CCC1 | 100* | 1 | 100* | 5
CCOC(=O)c1ncn2c1C1CCNC1C(=O)c1cc(OC)ccc1-2 (configuration not stated) | 2 | · | -4 | ·
Clc1ccc(C(c2ccccc2Cl)C(Cl)Cl)cc1 (configuration not stated) | -9 | · | 93* | -1
COC(=O)c1cc2c(c3c4cc(C)ccc4n(S(=O)(=O)c4cccc(C)c4)c13)C(=O)N(Cc1ccc(C(F)(F)F)cc1)C2 | · | · | · | 8
Cc1[nH]n2c(=O)cc(-c3ccc([N+](=O)[O-])cc3)nc2c1-c1ccccc1 | 86* | 7 | 75 | -20
O=C(Nc1nc2ccc(SC(F)F)cc2s1)c1ccc(NS(=O)(=O)c2ccc(F)c(F)c2)cc1 | 100* | -11 | 100* | 9
CN1/C(=C\C(=O)Nc2ccc(F)cc2)C(C)(C)c2ccccc21 | 11 | -7 | -13 | 8
CCCCCC(=O)NNC(=O)c1c(O)c2ccccc2n(CC)c1=O | 24 | -1 | -7 | 4
CC(=NNC(=O)OC(C)(C)C)c1ccccc1Br | -1 | · | -8 | ·
C/C(=N\NC(=O)c1ccc(F)cc1)c1ccccn1 | · | 106* | · | 11

Source: PubChem BioAssay
